Screening data from PubChem.
In the library only some 2.2% were active in any assay of this set; here they are far more common.
PAX8 inh HTS – lowers PAX8-driven luciferase in RMG-I cells; RMG-I TPO-luciferase reporter, SteadyGlo, 24 h; inhibition, % at 12.6 µM; actives 1.2% (n = 360,000); AID 652154;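 active means mean replicate inhibition at least 60% with every replicate also reaching 60%; inconclusive means only one of the two criteria is met; inactive means mean below 60% and not all replicates reaching 60%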;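 further: luciferase light reporting Pax8 driven TPO promoter activity; plate controls were median of neutral control wells for no effect and mitoxantrone controls for full effect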
EWS-Fli block – EWS/Fli transcriptional activity inhibition. A673 NR0B1-luciferase reporter, viability-normalised. inhibition, % at 12.6 µM. actives 0.67% (n = 350,000). AID 651661;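 active means mean inhibition of at least 50% after viability correction, with every replicate also passing that limit; inconclusive means mean reaches 50% but only one of two replicates passes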;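 further: firefly luciferase signal divided by Alamar Blue viability fluorescence both relative to DMSO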
MITF TRPM1 inh – reduces MITF-dependent TRPM1 promoter luciferase signal. SK-MEL-5 TRPM1 promoter luciferase, 24 h. inhibition, % at 12.5 µM. actives 0.83% (n = 330,000). AID 488899;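 active means mean inhibition across replicates of 60% or more, whatever share of single replicates reaches that level; inconclusive means some that reach 60%, reason not given; inactive means mean inhibition across replicates below 60%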
EBV LMP1 NFkB – reduces LMP1-driven NF-kappaB luciferase signal. LMP1-induced NF-kappaB luciferase reporter cells, luminescence. inhibition, % at 12.5 µM. actives 0.69% (n = 350,000). AID 504558; in the data active means inhibition above about 41%; inconclusive means no clear call, values can overlap the other calls;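 further: 0% = neutral control wells and 100% = reference inhibitor control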
Shn3 inh set2 – Schnurri-3 reporter inhibition in Clone20 osteoblasts; Clone20 osteoblast Shn3 3'UTR firefly luciferase, 24 h; inhibition, % at 12.5 µM; actives 0.52% (n = 360,000); AID 588674;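 active means mean inhibition of at least 75% with every replicate also reaching 75%; inconclusive means mean inhibition at least 75% but some replicate below; inactive means mean inhibition below 75%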;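 further: 0% = median of neutral control wells and 100% = pilot-screen positive control compound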
LGR2 inh – Drosophila LGR2 receptor signaling inhibition; actives 0.35% (n = 380,000); HEK293 LGR2, CRE-luciferase, bursicon-stimulated, 4 h; inhibition, % at 9.99 µM; AID 720647;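 active means drop in luminescence signal, shown as inhibition above about 50% in the replicate tests, limit read from the data, passing the limit was not always enough; inconclusive means probably only some replicates passing the limit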;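 further: agonist challenge used bursicon conditioned medium at about half maximal strength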
DNA binder FP – small molecule DNA binding by fluorescence polarization | shares compounds with EWS-Fli block | salmon sperm DNA acridine orange fluorescence polarization | AC35, µM (highest dose often 68 µM), without a hit: at the highest dose activity change, negative = DNA binding | actives 2% (n = 640) | AID 720586;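 active means fitted curve reaches a 35% signal fall AC35 below twice the sample's top valid tested dose, actives reach about 48 µM in these data; inactive means the rest, including activity in the rising direction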;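 further: lower polarization ratio signals compound binding to DNA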
* hit, by the source's call; ? = inconclusive; / = no result shown; ! = not confirmed by another sample.

SMILES | PAX8 inh HTS | EWS-Fli block | MITF TRPM1 inh | EBV LMP1 NFkB | Shn3 inh set2 | LGR2 inh | DNA binder FP
O=C(N/N=C/c1cccs1)c1n[nH]c2c1CCCC2 | 65* | 52* | 57 | 68* | 59 | 76* | -14%
Cc1noc(C)c1S(=O)(=O)Nc1cccc2c1O[C@H](CN(C)Cc1ccc(C(=O)O)cc1)[C@H](C)CN([C@@H](C)CO)C2=O | / | 0 | / | / | / | 6 | /
O=C(N/N=C/c1ccccn1)c1sc2ccccc2c1Cl | 9 | -4 | 19 | 1 | 12 | -82 | /
O=C(CCCN1C(=O)S/C(=C\c2ccccc2)C1=O)NNC(=O)c1ccccc1O | 57 | 74* | 71* | ? | 28 | -23 | 13%
CCOC(=O)c1c(-c2ccc(C)cc2)csc1NC(=O)CCN1CCOCC1 | 13 | 81* | -4 | -6 | -1 | -2 | -9%
CCN1CCS/C1=C\C=C\C1=[N+](CC)CCS1 | 76* | 53* | 41 | 30 | 75 | 24 | -1%
Cc1ccc(C(C(=O)NCc2ccco2)N(C(=O)CNC(=O)c2cccs2)c2c(C)cc(C)cc2C)cc1 (stereo unspecified) | / | 55* | 32 | -47 | 53 | 7 | 8%
COc1cccc(O)c1CN1CCC(C(=O)Nc2ccc(-c3cccc(C)c3)cc2)CC1 | 32 | 58* | 34 | -13 | 11 | 5 | 5%
C[C@@H]1CN([C@@H](C)CO)C(=O)c2cc(NC(=O)CCCCCC(=O)Nc3ccccc3N)ccc2O[C@@H]1CN(C)C | -2 | -10 | / | / | / | -7 | /
CCCCOc1ccc(NC(=O)C(=O)NCCCn2ccnc2)cc1 | 85* | 78* | 4 | 7 | 7 | 5 | -7%
C(=Cc1cnc2ccccc2n1)c1ccc2c(c1)OCO2 | 97* | 88* | / | 80* | 86* | 99* | 1%
COC(=O)C[C@@H]1CC[C@@H]2[C@H](COc3ccc(NC(=O)c4cc(F)cc(F)c4)cc3C(=O)N2C)O1 | -17 | 61* | / | / | / | -17 | -5%
CCc1cccc2c(C(=O)CN3C(=O)NC4(CCCCC4)C3=O)c[nH]c12 | 50 | 51* | -74 | -71 | 12 | -3 | 9%
COc1cc2c(cc1NC(=O)CN(C)Cc1ccc(OC)c(OC)c1)oc1ccccc12 | 25 | 53* | 1 | 5 | 5 | -8 | -6%
COc1ccccc1N(/N=C1\Sc2ccccc2C1=O)C(C)=O | -114 | 54* | 12 | -3 | 36 | / | -12%
CCCn1c(=N)n(CC(=O)c2ccc([N+](=O)[O-])cc2)c2ccccc21 | -20 | -1 | 27 | 4 | 16 | 23 | /
C=C1C(=O)[C@@]23[C@H](O)C[C@@H]4C(C)(C)CC[C@H](O)[C@@]4(C)[C@@H]2CC[C@@H]1[C@H]3O | 112* | 60* | 93* | 94* | 98* | 59* | -9%
CCCCOc1ccc(C(=O)C(CN2CCOCC2)c2ccccc2)cc1 (stereo unspecified) | / | / | 33 | -96 | -13 | / | /
C[C@H](CO)N1C[C@H](C)[C@@H](CN(C)C(=O)C2CC2)Oc2cc(Br)ccc2S1(=O)=O | -6 | 1 | / | / | / | -1 | /
CCN1CCN(Cc2ccc(NC(=O)c3cc(NC(=O)N4CCNC4=O)cc(OC)c3)cc2C(F)(F)F)CC1 | 9 | 24 | -4 | 11 | 13 | 2 | /
COc1ccc(CN(C)C[C@H]2Oc3ccc(NS(=O)(=O)c4cn(C)cn4)cc3C(=O)N([C@H](C)CO)C[C@@H]2C)cc1 | -7 | -3 | / | / | / | -6 | /
COc1ccc(/C=C2\SC(=S)N(CCCC(=O)Nc3ccc(O)cc3)C2=O)cc1 | 39 | 61* | 6 | 4 | 9 | -45 | -11%
COc1ccc(C#Cc2ccc([C@@H]3[C@H]4CN(C(=O)Nc5cccc(F)c5)CCCCN4[C@H]3CO)cc2)cc1 | 15 | 15 | / | / | / | 2 | /
CCOc1ccc(NS(=O)(=O)c2ccc(NS(C)(=O)=O)cc2)cc1 | / | / | -7 | 5 | 27 | / | /
N#C[C@H]1[C@H](c2ccc(-c3ccccc3F)cc2)[C@@H](CO)N1C(=O)Cc1ccccc1 | ? | 62* | / | / | / | -26 | 11%
SMILES | PAX8 inh HTS | EWS-Fli block | MITF TRPM1 inh | EBV LMP1 NFkB | Shn3 inh set2 | LGR2 inh | DNA binder FP
CC(c1ccccc1)N1C(=O)c2cccnc2C1=O (stereo unspecified) | 18 | 1 | -2 | 2 | -3 | 2 | /
O=C(C[C@@H]1C[C@H]2c3cc(NC(=O)NC4CCCC4)ccc3O[C@H]2[C@@H](CO)O1)NCc1cccnc1 | 4 | -7 | / | / | / | -10 | /
Cc1ccc(/C=C2\SC(=S)N(CC(=O)Nc3cccnc3)C2=O)cc1 | -10 | -7 | -6 | -2 | -2 | -5 | /
O=c1c2ccccc2nc(/C=C/c2cc(Br)ccc2O)n1CCCO | 42 | 53* | 13 | -13 | -49 | 26 | 2%
C[C@@H]1CCCCO[C@@H](CN(C)Cc2ccc(C(=O)O)cc2)[C@@H](C)CN([C@@H](C)CO)C(=O)c2cc(NC(=O)Nc3ccc4c(c3)OCO4)ccc2O1 | -21 | -74 | / | / | / | -7 | /
COc1ccc(S(=O)(=O)Nc2ccc3c(c2)OC[C@@H](C)N(C)C[C@@H](C)[C@H](OC)CN(C)C3=O)cc1 | 11 | -3 | / | / | / | -4 | /
C[C@@H]1CN([C@@H](C)CO)C(=O)c2cc(NS(=O)(=O)c3ccccc3)ccc2O[C@@H](C)CCCCO[C@@H]1CN(C)C(=O)CCC(F)(F)F | -8 | -3 | / | / | / | 15 | /
COC(=O)C[C@@H]1CC[C@@H]2[C@H](COc3ccc(NC(=O)c4ccccc4)cc3C(=O)N2C)O1 | 6 | 58* | / | / | / | 1 | -6%
CO[C@@H]1CN(C)C(=O)c2ccc(NC(=O)c3ccccc3)cc2OC[C@H](C)N(CC2CC2)C[C@H]1C | / | 5 | / | / | / | -29 | /
CCN1CCN(Cc2ccc(NC(=O)c3cc(NC(=O)C4=NN(c5ccccc5)C(=O)C4)cc(OC)c3)cc2C(F)(F)F)CC1 | 1 | 1 | 6 | -4 | -5 | 1 | /
O=C(CN1C(=O)C(=O)c2ccccc21)c1ccc(Cl)cc1 | 14 | 60* | 6 | 3 | -20 | -6 | -8%
CCN1/C(=C/C(C)=C/c2sc3ccccc3[n+]2CC)Sc2ccccc21 | 102* | 78*! | 103* | -10 | 88* | 110*! | 2.2µM*
C[C@@H]1CCCCO[C@@H](CN(C)C(=O)Cc2ccccc2)[C@@H](C)CN([C@@H](C)CO)C(=O)c2cc(NS(=O)(=O)c3ccc(F)cc3)ccc2O1 | -10 | 64* | / | / | / | 21 | -9%
CCOc1ccc2nc(NC3=NC(c4ccc(OC)cc4)CC(=O)N3)nc(C)c2c1 (stereo unspecified) | / | 57* | ? | -8 | 49 | 20 | -1%
C(=Cc1nc2ccccc2o1)c1ccc2c(c1)OCO2 | 3 | 69* | / | 45* | 19 | 81* | 3%
OCC1OC(n2cnc3c(NCc4ccco4)ncnc32)C(O)C1O (stereo unspecified) | 104* | 76* | ? | 12 | ? | -4 | -13%
CCCC(=O)Nc1ccc2c(c1)C(=O)N(C)C[C@@H](OC)[C@@H](C)CN(C(=O)c1ccncc1)[C@H](C)CO2 | -1 | 7 | / | / | / | 6 | /
